# The list is not random: actives were taken first. Their share in the collection is about 21%.
# SARS PLpro yeast: SARS-CoV PLP inhibition in yeast. S. cerevisiae expressing SARS-CoV PLpro, growth rescue. Potency, µM (doses to about 32.9 µM), without a hit: at the highest dose activity, positive = growth rescue, hits mostly activators. actives 0.19% (n = 330,000). AID 485353; calls by dose curve; further: potency means the concentration at half of the fitted maximal effect; 0% is about no effect; nearly all actives have a fitted effect of over 55% in size
# Cycloheximide cs: affects cycloheximide protein synthesis inhibition readout, counter-screen. actives 12% (n = 300,000). AID 2314. cell reporter, cycloheximide protein synthesis inhibition counterscreen. max response, %; in the data active means max response mostly above about 13%, no sharp cut-off; inactive means mostly below about 14%; further: read at 38.3 µM for the half of the compounds with a filed dose; 0% is about no effect
# NS1 inh: influenza NS1 inhibition; Potency, µM (top dose mostly 46.1 µM), for the others: at the top dose activity, positive = more growth; actives 0.4% (n = 270,000); AID 2326; calls by dose curve; further: potency means the concentration at half of the fitted maximal effect; actives are rising curves; nearly all actives have a fitted effect of over 50% in size
#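 Read-out: OD600 growth recovery of NS1-expressing budding yeast. Cells grown overnight at 30C in -URA glucose medium, washed, resuspended and diluted 1:100 in 2% galactose assay medium, pH 6.0. Same strain lacking NS1 served as positive control.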
# Shiga inhibitor: Shiga toxin inhibition; Vero cells, Shiga toxin protein synthesis inhibition reporter; inhibition, % at 38.7 µM; actives 9.2% (n = 290,000); AID 2315; in the data active means inhibition mostly above about 28%, no sharp cut-off; inactive means mostly below about 43%; further: 0% is about no effect
# Pf growth 96h: P. falciparum growth inhibition at 96 hours; P. falciparum luciferase reporter growth, 96 h; Potency, µM (top dose mostly 28.7 µM), without a hit: top-dose activity change, negative = inhibition, most hits filed as inhibitors; actives 6.9% (n = 320,000); AID 504834; further: potency means the concentration at half of the fitted maximal effect; on the % scale 0 is the no-effect control and ±100 the full control effect
#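 96 h incubation, 37 C, 5% CO2, of luciferase-reporter P. falciparum-infected RBCs (2% hematocrit, 0.05% parasitemia final) with test compounds; endpoint luminescence.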
# Pf growth 48h: P. falciparum growth inhibition at 48 hours (one generation). P. falciparum luciferase growth in erythrocytes, 48 h. actives 5.9% (n = 310,000). Potency, µM (top dose mostly 28.7 µM), without a hit: at the top dose activity change, negative = inhibition, most hits filed as inhibitors; further: potency means the concentration at half of the fitted maximal effect; on the % scale 0 is the no-effect control and ±100 the full control effect
#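 Parasite viability was followed by luminescence of a genomically integrated firefly luciferase. Cultures held 0.1% parasitemia at 2% hematocrit (final), incubated under 5% CO2 at 37 C.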
# * marks the source's active call; other numbers are inactive results; ? = inconclusive; . = not tested or not shown. Unless noted, the call rests on the fitted dose curve; in most records, active means well fitted inhibition curve with a large enough effect; inconclusive means small, poorly fitted or top-dose-only effect, or another doubt; inactive means no such curve, though single readings can be large or run the other way.
SMILES,SARS PLpro yeast,Cycloheximide cs,NS1 inh,Shiga inhibitor,Pf growth 96h,Pf growth 48h
COC(=O)C1=CN(Cc2ccc(C)cc2)C=C(C(=O)OC)C1c1ccc(F)c(F)c1,-5%,-2,-8%,-1,15%,6.6µM*
Cc1cc(C)cc(CC2CC(=O)N(c3cc(C)ccc3C)C2=O)c1 (stereo not given),-9%,-2,-2%,-12,304%,-20%
CCCCN(C(=O)Cc1ccc2c(c1)OCCO2)c1c(N)n(CC(C)C)c(=O)[nH]c1=O,0%,.,.,.,?,?
COc1ccc(-n2c(Cc3cccn3C)nnc2SCC(=O)NCCc2ccccc2)cc1,-3%,-2,-3%,6,2%,?
COc1ccccc1/C=C/C=C1\Oc2c(ccc(O)c2CN(C)C)C1=O,-2%,13*,18%,29,?,2.6µM*
COc1ccc(OCC(=O)O/N=C(\N)c2ccc(OC)c(OC)c2)cc1,-12%,-1,-4%,30,?,-3%
COC(=O)[C@]1(Cc2ccccc2)N[C@H](c2ccc(-c3ccc4c(c3)OCO4)cc2)[C@@H]2C(=O)N(C)C(=O)[C@@H]21,-2%,.,.,.,?,?
Oc1c(Cl)cc(Cl)cc1/C=N/NC(=S)NC1CC2C=CC1C2 (stereo not given),-4%,1,16%,31,?,0.83µM*
CC(CC(=O)NCc1ccco1)S(=O)(=O)c1ccc2c(c1)CCN2C(=O)C1CC1 (stereo not given),4%,-6,-6%,-13,8.3µM*,-6%
Cc1cc2oc(=O)cc(C)c2cc1NC(=O)CCl,17%,30*,7%,21,4.7µM*,?
Cc1cc2c(cc1C)CSC(c1ccccc1O)SC2,-9%,6,-5%,38,.,-21%
O=C(Nc1cccc(F)c1)C1CC(=O)N(c2ccc(Br)cc2)C1 (stereo not given),4%,-3,-16%,21,?,?
NC(=O)Cn1cc(/C=N\NS(=O)(=O)c2ccc(Cl)cc2)c2ccccc21,1%,-2,-1%,-9,27%,9%
COc1ccc(/C(C)=N/Nc2ccc(F)cc2F)c(O)c1,0%,42*,.,74*,47%,146%
Cc1ccc(CNC(=O)C2CCCN(c3ncnc4c3nc3n4CCCCC3)C2)cc1 (stereo not given),0%,0,9%,2,?,-2%
O=C(O)c1cc(=O)c2c3nc4ccccc4oc-3cc(=O)c2[nH]1,.,.,.,.,7%,?
O=C(c1cccnc1)N1CCN(Cc2ccc3c(c2)OCO3)CC1,5%,-4,2%,-7,4.1µM*,12%
COc1cc(OC)c(-c2nnc(-c3ccc(OC)c(OC)c3OC)o2)cc1OC,-6%,-1,16%,-11,-26%,?
O=C(Nc1ccc(F)cc1)c1cc2ccccc2o1,-8%,46*,-7%,58*,?,186%
CS(=O)(=O)c1ccc(S(=O)CC(=O)Oc2ccc(Cl)cc2)c([N+](=O)[O-])c1 (stereo not given),0%,-1,.,24,-11%,?
CCN(CC)S(=O)(=O)c1ccc(-c2nnc(SCC(C)=O)o2)cc1,3%,-1,5%,11,?,.
CCCCCCN(C(=O)CCCCCN1C(=O)NC(c2ccc(-c3ccccc3)cc2)C(C(=O)OCc2ccccc2)=C1C)C(C(=O)NCCCC)c1ccccc1 (stereo not given),1%,-2,17%,0,1.9µM*,2.6µM*
COC(=O)C1CCN(C(=O)COC(=O)CNC(=O)c2ccc(Cl)cc2Cl)CC1,-3%,.,.,.,-7%,-27%
CCc1nc2sc3c(c2c(=O)n1CCO)CCC3,-6%,-1,-6%,-4,-1%,1%
Cc1ccc(C)c(NC(=S)NNC(=O)c2csc(C(C)C)c2)c1,10µM*,18*,-9%,28,-6%,27%
SMILES,SARS PLpro yeast,Cycloheximide cs,NS1 inh,Shiga inhibitor,Pf growth 96h,Pf growth 48h
CS/C(N)=N/N=C/c1c(O)ccc2ccccc12,-5%,29*,-56%,58*,74%,86%
COc1ccccc1OCC(=O)NCC1CCCN(C(=O)c2ccccc2SC)C1 (stereo not given),3%,-2,-14%,11,2%,-19%
OCCNc1nc2nonc2nc1NCCO,2%,2,.,21,32%,16%
Cc1ccc(-c2c[n+](CC(=O)N3c4ccccc4Sc4ccccc43)c3n2CCC3)cc1,-21%,7,13%,-19,?,3.7µM*
CCCC1OC2CC3C4CCC5=CC(=O)C=CC5(C)C4C(O)CC3(C)C2(C(=O)O)O1 (stereo not given),-3%,2,18%,-4,-66%,8%
CC(=O)Nc1ccc(C(=O)NC(C)c2ccc(-n3ccnc3)cc2)cc1 (stereo not given),2%,2,9%,14,-24%,-22%
CC1CCCC(NC(=S)NC(=O)c2ccco2)C1C (stereo not given),1%,.,.,.,.,.
CCCOc1cccc(C(=O)N/N=C/c2ccoc2)c1,-10%,31*,-13%,28,-28%,18%
COC(C(=O)NC1CCCCCCC1)c1ccccc1 (stereo not given),-18%,3,2%,10,3.3µM*,-2%
O=C(CNS(=O)(=O)c1cccc(Cl)c1)Nc1ccc(-c2nc3ccccc3s2)cc1,1%,34*,6%,43*,-1%,24%
COC(=O)C(C)Sc1snnc1-c1ccccc1 (stereo not given),10%,3,-5%,10,24%,.
COc1cnc(-c2ccccn2)[nH]c1=O,14%,-1,.,30,5.9µM*,0%
Cc1ccc(NC(=O)c2ccco2)cc1C,-34%,37*,-156%,84*,13%,226%
CCN(CC)S(=O)(=O)c1ccc(NC(=O)c2cc(C(=O)OC)cc([N+](=O)[O-])c2)cc1,18%,-2,2%,-18,-20%,?
Cc1ccc(-n2nc3c(=O)n(CCCC(=O)NCc4ccc(Cl)cc4)nc(C)c3c2C)cc1,3%,-3,-1%,3,2%,?
CC1(C)CC(=O)c2sc(NC(=O)C(C)(C)C)nc2C1,1%,40*,2%,92*,34%,95%
NNC(=O)c1cc2ccccc2cc1NS(=O)(=O)c1ccccc1,-9%,2,30%,-3,?,5.9µM*
Cc1ccc(N(CC(=O)N2CCCC2)S(C)(=O)=O)cc1C,-2%,-2,-5%,-7,7.4µM*,-17%
CC1CCCC(NC(=O)COC(=O)/C=C/c2ccc([N+](=O)[O-])cc2)C1C (stereo not given),-1%,.,.,.,.,.
CCOc1ccc(C(=O)Nc2ccc3c(c2)OCCO3)cc1[N+](=O)[O-],4%,14,.,67,?,26%
CC(C)C[C@H]1CN=C(Nc2ccccc2)N1CCc1cccc(F)c1,-3%,.,.,.,.,.
Cc1sc(NC(=O)c2ccc(Cl)s2)c(C(N)=O)c1C,-5%,68*,0%,103*,.,168%

# Screening data deposited in PubChem by National Center for Advancing Translational Sciences (NCATS).
